Assay results taken from PubChem BioAssay.
Records with an inconclusive call do not appear. Activity calls are given as the source filed them.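 Rule for the calls, unless noted: active = growth inhibition above 25% in both replicates, a cutoff set 3 SD above the mean; inconclusive = above 25% in only one replicate; inactive = the rest.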

Experiments:
[1] = reducers of endogenous Her2 protein level, primary screen, SKBR3 breast tumor cells, AlphaScreen, ATP viability (AID 461;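 active = Her2 level under about 52% in both replicate screens, with viability over 70% of control, limit read from the data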;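 for Her2 level: lower value means less Her2 protein in the cells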;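 for viability: percent of carrier control wells set as 100% viability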); details: 18-24 h, measured here: SKBR3 viability, ATP luminescence, at 10 µM
[2] = biological target: Receptor tyrosine-protein kinase erbB-2 (Homo sapiens) (UniProt P04626); experiment: as above; details: 18-24 h, at 10 µM, stronger effect = lower value
Chain of Receptor tyrosine-protein kinase erbB-2 (Homo sapiens) (P04626 whole entry, looked up): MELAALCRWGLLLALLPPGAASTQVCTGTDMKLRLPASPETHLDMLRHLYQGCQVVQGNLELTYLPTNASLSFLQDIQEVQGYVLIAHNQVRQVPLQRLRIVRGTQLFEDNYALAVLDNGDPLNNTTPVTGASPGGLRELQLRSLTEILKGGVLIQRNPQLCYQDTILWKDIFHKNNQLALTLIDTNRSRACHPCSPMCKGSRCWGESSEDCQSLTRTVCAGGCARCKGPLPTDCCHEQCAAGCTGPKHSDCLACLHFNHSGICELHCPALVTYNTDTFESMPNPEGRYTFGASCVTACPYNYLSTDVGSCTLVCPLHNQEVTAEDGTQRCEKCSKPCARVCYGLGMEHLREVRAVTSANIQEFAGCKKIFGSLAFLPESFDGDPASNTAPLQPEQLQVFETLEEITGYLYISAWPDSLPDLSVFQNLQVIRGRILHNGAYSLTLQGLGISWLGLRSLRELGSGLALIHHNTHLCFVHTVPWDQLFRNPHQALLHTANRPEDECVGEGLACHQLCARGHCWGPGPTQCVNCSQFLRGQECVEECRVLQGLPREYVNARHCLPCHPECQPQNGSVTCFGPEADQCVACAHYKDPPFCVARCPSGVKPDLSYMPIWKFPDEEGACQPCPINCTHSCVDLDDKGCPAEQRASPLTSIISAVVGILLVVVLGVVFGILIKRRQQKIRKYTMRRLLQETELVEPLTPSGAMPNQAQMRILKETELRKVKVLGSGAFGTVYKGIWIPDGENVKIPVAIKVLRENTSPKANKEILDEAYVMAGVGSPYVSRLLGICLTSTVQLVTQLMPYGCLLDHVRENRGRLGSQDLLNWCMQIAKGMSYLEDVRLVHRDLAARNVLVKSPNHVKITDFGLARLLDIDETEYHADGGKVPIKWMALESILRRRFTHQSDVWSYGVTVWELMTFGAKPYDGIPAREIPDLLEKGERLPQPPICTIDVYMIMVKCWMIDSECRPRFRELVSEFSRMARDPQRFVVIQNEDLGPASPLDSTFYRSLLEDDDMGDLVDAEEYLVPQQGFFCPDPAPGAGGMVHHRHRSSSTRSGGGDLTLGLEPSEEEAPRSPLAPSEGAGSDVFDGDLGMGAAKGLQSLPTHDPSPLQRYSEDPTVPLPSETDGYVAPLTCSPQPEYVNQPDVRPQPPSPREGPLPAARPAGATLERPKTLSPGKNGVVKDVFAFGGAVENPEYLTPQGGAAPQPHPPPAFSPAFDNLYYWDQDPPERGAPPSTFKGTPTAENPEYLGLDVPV

[3] = SK-BR-3 cell growth inhibitors, pilot screen, 24 h, human (AID 572;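 active = viability at or below 10% of carrier control in both of two separate runs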;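 note: compound exposure lasted between 18 and 24 h rather than exactly 24 h; 100% = carrier-treated control wells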); details: SK-BR-3 viability, CellTiter-Glo luminescence, at 10 µM, stronger effect = lower value
[4] = HUVEC growth inhibition – cell-based, human, primary screen (AID 575;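 active = viability at or below 30% in both replicate assays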;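 note: 100% = median of untreated cell wells with 0.1% DMSO on each plate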); details: HUVEC proliferation, CellTiter-Glo luminescence, 72 h; at 10 µM; stronger effect = lower value
[5] = growth inhibitors of H69AR lung tumor, primary screen, human, duplicate replicates (AID 580;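 active = viability at or under a set limit in both replicates, limit being median viability minus 3 SD, cut at about 48% in these data, passing the limit was not always enough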;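 note: 100% = mean luminescence of untreated wells and 0% = no signal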); details: H69AR lung tumor cells viability, ATP luminescence, 72 h; at 10 µM; stronger effect = lower value
[6] = reversal of MRP1-mediated doxorubicin resistance, pilot screen, H69AR cells, doxorubicin co-treatment (AID 601;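 active = viability loss from added drug above about 55%, and viability with drug at most 40%, in both replicates, limit read from the data, passing the limit was not always enough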); details: CellTiter-Glo, 72 h, at 10 µM; for differential viability (reversal): stronger effect = higher value
[7] = 384-well plate pilot, post-Golgi transport modulator project, inhibition of yeast transport mutant growth (AID 636; in the data active = inhibition above about 31%); details: absorbance 615 nm, about 18 h, stronger effect = higher value
[8] = growth suppression of yeast trafficking mutant, preliminary HTS, modulators of trafficking downstream of Golgi apparatus project, 1536-format plate, OD 615 nm (AID 637; in the data active = inhibition above about 30%); details: yeast transport mutant growth, absorbance 615 nm, 18 h; stronger effect = higher value
[9] = OD615 S. cerevisiae growth inhibition, permissive medium, pilot counter-assay, permissive growth control for S. cerevisiae lifespan shortening project (AID 705); details: OD615, 24 h, at 10 µM, stronger effect = higher value
[10] = Restrictive medium S. cerevisiae growth inhibition, OD615, pilot screen of yeast lifespan reduction project, restrictive growth control (AID 706;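 active = growth inhibition above a set limit, 3 SD over mean compound inhibition, in both replicates, cut at about 43% in these data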;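 note: modified DeaD lifespan yeast strain shifted to restrictive glucose medium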); details: OD615, 48 h, at 10 µM, stronger effect = higher value
[11] = viability gain of MRP-1-high H69AR cells under doxorubicin, pilot screen, MRP-1 activator project, CellTiter-Glo, duplicate (AID 807;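 active = viability increase at or above a cutoff of the median across tested compounds plus 3 SD, cut at about 8.5% in these data, passing the limit was not always enough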;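 note: compound pretreatment 18-22 h then 72 h combined with doxorubicin; 0% = doxorubicin alone and 100% = vehicle without doxorubicin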); details: H69AR viability with doxorubicin, CellTiter-Glo luminescence; at 10 µM; stronger effect = higher value
[12] = growth suppression of beta-catenin knockout HCT116, pilot screen, human colon tumor cells (AID 823;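 active = cell viability at or below a set limit in both duplicate runs, the limit being the all-compound median minus 4 SD, cut at about 23% in these data, passing the limit was not always enough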;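 note: 0% = wells killed by 20 µM Hyamine and 100% = untreated DMSO cell wells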); details: CellTiter-Glo, 60 h, at 10 µM, stronger effect = lower value
[13] = inhibitors of the yeast RAM network, pilot screen, dse1pr::URA3 reporter, 5-FOA selection (AID 869;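 active = inhibition over a set limit, the all-compound mean plus 3 SD, in both replicate runs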;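 note: 0% = DMSO wells with no growth and 100% = 10 µM 1-NA-PP1 with full growth; RAM network block rescues cells from 5-FOA so hits raise OD615 growth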); details: S. cerevisiae dse1pr::URA3 5-FOA growth, OD615, 2 d; at 10 µM; stronger effect = higher value; strain carries analog-sensitive mutant Cbk1 kinase
[14] = RAM signaling pathway blockade in yeast – S. cerevisiae, Pdr1DBD-CYC8 efflux-inhibited sensitized strain, primary screen (AID 1298;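 active = RAM network inhibition above 8.4% in each of two replicates, 3 SD over the compound average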;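 note: 0% = DMSO untreated cells without growth and 100% = 10 µM 1-NA-PP1 full growth; higher means more yeast growth rescued from 5-FOA killing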); details: S. cerevisiae cbk1-as DSE1-URA3 strain, 5-FOA growth OD615, 2 d; at 50 µM; stronger effect = higher value
[15] = growth suppression of PTEN-deleted HCT116, pilot screen, cell-based, HCT116 clonal line, CellTiter-Glo (AID 824;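 active = viability at or below 27.92% in each of two runs, the all-compound median minus 4 SD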;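 note: 0% = 20 µM Hyamine control and 100% = vehicle cell control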); details: 60 h, at 10 µM, stronger effect = lower value
[16] = H69AR cells + 2 uM doxorubicin, measured here: viability with 2 uM doxorubicin, stronger effect = lower value
[17] = H69AR cells, compound alone cytotoxicity

Row | Compound | viability [1] | Her2 level [2] | viability [3] | viability [4] | viability [5] | differential viability (reversal) ([6]; H69AR cells + 2 uM doxorubicin) | viability [6, 16] | viability [6, 17] | inhibition [7] | inhibition [8] | growth inhibition [9] | growth inhibition [10] | viability increase [11] | viability [12] | inhibition [13] | RAM network inhibition [14] | viability [15]
1 | Cn1ccnc1SCC(=O)Nc1ccc2ccccc2c1 | 96.5% | 85.5% (inactive) | 96.5% (inactive) | 91.5% (inactive) | 105% (inactive) | 17.8% (inactive) | 86.9% | 105% | -4.38% (inactive) | -4.92% (inactive) | 2.36% (inactive) | 3.36% (inactive) | -2.68% (inactive) | 96.8% (inactive) | 1.69% (inactive) | 3.49% (inactive) | –
2 | CC(=O)NCC(=O)N(Cc1ccco1)C1(C(=O)NC2CCCCC2)CCCCC1 | 140% | 93% (inactive) | 140% (inactive) | 103% (inactive) | 90.9% (inactive) | 2.67% (inactive) | 88.3% | 90.9% | -9.59% (inactive) | 2.7% (inactive) | -7.64% (inactive) | 2.32% (inactive) | -5.15% (inactive) | – | 2.22% (inactive) | -0.72% (inactive) | 90% (inactive)
3 | COc1cccc(CNC(=O)CCS(=O)(=O)c2cccc3nsnc23)c1 | 106% | 91% (inactive) | 106% (inactive) | 105% (inactive) | 89.6% (inactive) | -6.93% (inactive) | 96.6% | 89.6% | -7.67% (inactive) | 0.95% (inactive) | -8.72% (inactive) | -10.3% (inactive) | -2.45% (inactive) | – | 1.32% (inactive) | 0.77% (inactive) | 97.1% (inactive)
4 | COc1cccc(N(C(C)=O)c2nc(C)cc(C)c2C#N)c1 | 102% | 87% (inactive) | 102% (inactive) | 96.1% (inactive) | 104% (inactive) | 8.34% (inactive) | 95.3% | 104% | -7.26% (inactive) | -1.59% (inactive) | -15.4% (inactive) | 9.36% (inactive) | -0.35% (inactive) | 109% (inactive) | 1.36% (inactive) | 2.39% (inactive) | –
5 | CCOC(=O)c1cc2c(=O)n3ccccc3nc2n(CCCOC)c1=NC(=O)C(C)(C)C | 91% | 92% (inactive) | 91% (inactive) | 105% (inactive) | 83.7% (inactive) | 23.1% (inactive) | 60.6% | 83.7% | -7.4% (inactive) | -3.17% (inactive) | -11% (inactive) | 7.96% (inactive) | -2.09% (inactive) | – | 2.98% (inactive) | 2.11% (inactive) | 91.4% (inactive)
